Laboratory results published in PubChem BioAssay (NCATS).
Values joined by “and” are separate entries in the source; they are usually repeats but may differ in a detail not shown here. Identical values can stand only once. Unmarked numbers belong to inactive results. Inconclusive results are not listed. Active and inactive are the calls of the source. Unless noted, calls come from the whole dose curve; as a rule, active = well fitted curve in the direction sought with a large enough effect; inconclusive = small, poorly fitted or top-dose-only effect, or another doubt; inactive = no such curve, though single readings can be large; an effect the other way counts as inactive or inconclusive.

How the values were obtained:
[1] = Cell Viability - BJ (AID 421; calls by dose curve;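 note: potency is the fitted concentration of half-maximal effect; cells exposed to compound for 40 hours at 37 °C before readout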); settings: BJ fibroblast viability, qHTS
In short: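 Cytotoxicity as drop in intracellular ATP (CellTiter-Glo, 20 min RT) after 40 hr compound exposure of BJ fibroblasts at 37 °C. Titrations scaled between DMSO and 100 uM tamoxifen, Hill-fitted for AC50.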

[2] = Cell Viability - Jurkat (AID 426;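 active = dose-dependent loss of cell ATP signal giving a full or clear fitted curve, ranked by lower potency value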; note: potency is the fitted concentration of half-maximal effect); settings: qHTS
In short: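 qHTS, 1536-well; Jurkat E6-1, 5000 cells/well, complete medium; cpd 40 hr, 37 °C; CellTiter-Glo 20 min RT; luminescence. AC50 by Hill fit.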

[3] = Cell Viability - HepG2 (AID 433; calls by dose curve;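 note: potency is the fitted concentration of half-maximal effect; potency for ATP loss meaning cytotoxicity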); settings: qHTS
In short: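 HepG2 hepatocellular carcinoma cells (1500/well) were treated with compounds for 40 h at 37 °C in complete medium; intracellular ATP was read by CellTiter-Glo luminescence. Data were normalized to DMSO and 100 uM tamoxifen, and AC50 came from Hill fits.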

[4] = Cell Viability - MRC5 (AID 434; calls by dose curve;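 note: potency is the fitted concentration of half-maximal effect; potency reflects cytotoxicity seen as loss of intracellular ATP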); settings: MRC5 lung fibroblast viability, qHTS
In short: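 MRC5 normal human lung fibroblasts, 1500 cells/well, exposed to compound for 40 hr at 37 C. Cellular ATP was read by CellTiter-Glo luminescence; data normalized to DMSO and 100 uM tamoxifen, with AC50 from Hill fits.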

[5] = Cell Viability - SK-N-SH (AID 435; calls by dose curve;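 note: potency is the fitted concentration of half-maximal effect; compound exposure lasted 40 h at 37 °C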); settings: SK-N-SH neuroblastoma cell viability qHTS
In short: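 SK-N-SH human neuroblastoma cells (1500/well) were exposed to compounds in complete medium for 40 h at 37 °C, and intracellular ATP was then measured by CellTiter-Glo luminescence. AC50 was taken from Hill fits, normalized to DMSO and 100 uM tamoxifen.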

[6] = biological target: Mitogen-activated protein kinase 10 (Mus musculus) (UniProt Q61831); assay: JNK3 AlphaScreen Assay (AID 530; active = well fitted curve in either direction with a large enough effect, not every such curve was filed as active;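 note: kinase came from lysate of stimulated human HepG2 cells; signal reports phosphorylation of biotinylated GST-cJun 1-79 at Ser73 with 10 µM ATP; % is set by controls: 0 for no effect and ±100 for the full control effect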); settings: JNK3 lysate, c-Jun phosphorylation; series mostly up to 57.1 µM
In short: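 Pre-activated (IL-1β/TNFα) JNK3 in HepG2 lysates phosphorylates biotin-GST-cJun(1-79), 10 uM ATP; anti-phospho-cJun(Ser73) AlphaScreen read at room temperature, pH 7.6 Tris buffer. Compounds pre-incubated 15 min as titrations.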

[7] = Cell Viability - NIH 3T3 (AID 541); settings: NIH 3T3 cell viability, qHTS; activity change, negative = cytotoxicity: at 92.2 µM (top of the series); note: nearly all actives have a fitted effect of over 25% in size; note: potency is the fitted concentration of half-maximal effect;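 for activity change, negative = cytotoxicity: plate controls were DMSO alone for no effect and tamoxifen positive control for full effect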
In short: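 Luminescent ATP signal (CellTiter-Glo) served as the viability read-out after NIH 3T3 cells were exposed to compounds over a concentration range for 40 hr at 37 °C. Hill-equation modelling of concentration-response data gave AC50.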

[8] = Cell Viability - SH-SY5Y (AID 544); settings: SH-SY5Y neuroblastoma cell viability; viability change, negative = cytotoxic: at 92.2 µM (top of the series); note: nearly all actives have a fitted effect of over 55% in size; note: potency is the fitted concentration of half-maximal effect;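 for viability change, negative = cytotoxic: 0% = DMSO alone and -100% = 100 µM tamoxifen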
In short: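 Luminescent ATP read-out (CellTiter-Glo) measures loss of viable SH-SY5Y neuroblastoma cells after 40 hr compound exposure at 37 °C. AC50 values derive from standard Hill modelling of qHTS concentration-response data.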

[9] = Cell Viability - Renal Proximal Tubule (AID 545); settings: renal proximal tubule cells viability, primary cells of rat origin; activity change, negative = cytotoxicity: at 91.7 µM (top of the series); note: nearly all actives have a fitted effect of over 40% in size; note: potency is the fitted concentration of half-maximal effect;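 for activity change, negative = cytotoxicity: 0% = DMSO only and -100% = 100 µM tamoxifen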
In short: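 Primary rat renal proximal tubule cells (1000/well) were treated with compounds for 40 hr at 37 °C in complete medium. Intracellular ATP was measured by CellTiter-Glo luminescence, and AC50 values came from Hill-equation fits of concentration-response data.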

[10] = Cell Viability - Mesenchymal (AID 546); settings: mesenchymal cells viability, qHTS; activity change, negative = cytotoxicity: at 91.7 µM (top of the series);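 note: cells exposed to compound for 40 hours before reading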; note: potency is the fitted concentration of half-maximal effect;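 for activity change, negative = cytotoxicity: 0% = DMSO only and -100% = 100 µM tamoxifen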
In short: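 Human kidney mesenchymal cells from normal renal glomeruli, 1000 cells/well, rested 5 hr at 37 °C, then treated 40 hr at 37 °C in complete medium. Cellular ATP read by CellTiter-Glo luminescence; AC50 from Hill-equation fits.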

[11] = Cell Viability - Hek293 (AID 427;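 active = compounds whose dose-response curve shows a full or clear partial loss of cell viability, called from curve shape rather than a numeric limit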;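 note: potency is the fitted concentration of half-maximal effect; cells exposed to compound for 40 hours at 37 °C before reading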); settings: qHTS
In short: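 Luminescent ATP content (CellTiter-Glo, 20 min at room temperature) was measured after a 40 hr, 37 °C compound exposure of HEK293 cells. AC50 values came from Hill-equation fits of qHTS concentration-response data normalized to DMSO and 100 uM tamoxifen.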

[12] = Cell Viability - N2a (AID 540); settings: N2a mouse neuroblastoma cell viability; activity change, negative = cytotoxicity: at 92.2 µM (top of the series); note: nearly all actives have a fitted effect of over 45% in size; note: potency is the fitted concentration of half-maximal effect;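 for activity change, negative = cytotoxicity: plate controls were DMSO alone for no effect and tamoxifen control for full effect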
In short: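 Luminescent ATP signal (CellTiter-Glo, 20 min at room temperature) served as the viability read-out after N2a cells were treated with compounds for 40 hours at 37 °C. Concentration-response data were fitted to the Hill equation for AC50.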

[13] = Cell Viability - HUV-EC-C (AID 542); settings: HUV-EC-C endothelial cell viability, qHTS; series mostly up to 92.2 µM; note: nearly all actives have a fitted effect of over 35% in size; note: potency is the fitted concentration of half-maximal effect; for activity change, negative = cytotoxicity: % is set by controls: 0 for no effect and ±100 for the full control effect
In short: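 qHTS cytotoxicity: HUV-EC-C, 1000 cells/well, 5 hr settle, compound 40 hr 37 °C, CellTiter-Glo, luminescence. AC50 via Hill equation.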

[14] = Cell Viability - H-4-II-E (AID 543); settings: H-4-II-E rat hepatoma viability; series mostly up to 92.2 µM; note: nearly all actives have a fitted effect of over 35% in size; note: potency is the fitted concentration of half-maximal effect
In short: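 Luminescent ATP signal (CellTiter-Glo) served as the viability read-out, with cytotoxicity seen as a concentration-dependent ATP drop. Cells were treated for 40 hours in complete medium. AC50 values derive from Hill-equation modelling.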

[15] = Stat Signaling Pathway (AID 446; active = well fitted curve in either direction with a large enough effect, not every such curve was filed as active;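 note: ME-180 cervical cancer cells given 40 pM IL-6 alongside compound; SIE-controlled beta-lactamase reporter measured as 460/530 nm FRET emission ratio; % is set by controls: 0 for no effect and ±100 for the full control effect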); settings: ME-180 SIE beta-lactamase reporter, IL-6 stimulated, 5 h; series mostly up to 17.2 µM
In short: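 Reporter line: ME-180 cervical carcinoma, SIE-beta-lactamase. Treatment: compound with 40 pM IL-6, 5 hrs, 37 C, in low-serum OPTI-MEM with 10 mM HEPES pH 7.3. Detection: 460/530 nm fluorescence.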

[16] = biological target: Glucocorticoid receptor (Homo sapiens) (UniProt P04150); assay: GR-GFP Redistribution (AID 450;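 active = compounds whose dose series gives a full or clear partial fitted curve of increased nuclear translocation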; note: potency is the fitted concentration of half-maximal effect); settings: U2OS GR-GFP nuclear translocation, laser cytometry, 2 h
[17] = biological target: Glucocorticoid receptor (Homo sapiens) (UniProt P04150); assay: GR-EFC Redistribution (AID 451; calls by dose curve; note: potency is the fitted concentration of half-maximal effect); settings: CHO-K1 GR-EFC translocation, beta-gal luminescence, 2 h
In short: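 CHO-K1 cells expressing nuclear EA and GR-ED fragments of b-gal; compounds titrated up to 46 uM final, 2 h at 37 C. GR nuclear translocation read as complemented b-gal luminescence after 1 h RT detection.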

Glucocorticoid receptor (Homo sapiens), sequence (P04150 whole entry, looked up, the tested form may be a part): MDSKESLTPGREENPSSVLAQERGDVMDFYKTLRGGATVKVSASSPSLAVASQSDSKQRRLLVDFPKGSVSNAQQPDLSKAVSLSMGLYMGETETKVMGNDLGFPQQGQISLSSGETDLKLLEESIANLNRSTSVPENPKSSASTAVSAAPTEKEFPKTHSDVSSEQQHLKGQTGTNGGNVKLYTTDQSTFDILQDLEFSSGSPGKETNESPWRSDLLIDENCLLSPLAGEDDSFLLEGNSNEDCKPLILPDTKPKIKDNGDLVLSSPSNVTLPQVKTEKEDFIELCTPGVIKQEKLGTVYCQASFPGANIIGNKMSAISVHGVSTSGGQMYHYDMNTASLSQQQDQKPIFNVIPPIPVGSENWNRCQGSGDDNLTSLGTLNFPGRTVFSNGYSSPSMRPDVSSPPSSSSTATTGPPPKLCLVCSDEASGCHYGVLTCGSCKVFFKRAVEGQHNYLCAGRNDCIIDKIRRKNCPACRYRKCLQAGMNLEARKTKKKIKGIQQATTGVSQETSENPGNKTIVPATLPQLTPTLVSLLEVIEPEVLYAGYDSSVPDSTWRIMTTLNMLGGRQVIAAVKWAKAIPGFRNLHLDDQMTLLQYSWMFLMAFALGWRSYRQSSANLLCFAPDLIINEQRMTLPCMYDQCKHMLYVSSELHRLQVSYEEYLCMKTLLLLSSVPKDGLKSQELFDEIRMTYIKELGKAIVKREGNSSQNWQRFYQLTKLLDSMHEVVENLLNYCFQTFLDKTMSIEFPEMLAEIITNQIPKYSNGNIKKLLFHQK

CC(C)(C)c1ccc(O)c(O)c1
Potency [1]: > 92 µM
Potency [2]: 49.4 µM (active)
Potency [3]: > 92 µM
Potency [4]: > 92 µM
Potency [5]: 54.4 µM (active)
outcome [6]: inactive
activity change, negative = cytotoxicity [7]: -146% (active)
Potency [8]: 12.6 µM (active)
activity change, negative = cytotoxicity [9]: -98.1% (active)
activity change, negative = cytotoxicity [10]: -100% (active)

Nc1cccc2c(N)cccc12
Potency [1]: > 92 µM
Potency [2]: > 92 µM
Potency [11]: > 92 µM
Potency [3]: > 92 µM
Potency [4]: > 92 µM
Potency [5]: > 92 µM
outcome [6]: inactive
Potency [12]: inactive
Potency [13]: inactive
Potency [14]: inactive
Potency [9]: inactive
Potency [10]: inactive

Brc1ccccc1-c1ccccc1
Potency [1]: > 92 µM
Potency [2]: > 92 µM
Potency [11]: > 92 µM
Potency [3]: > 92 µM
Potency [4]: > 92 µM
Potency [5]: > 92 µM
outcome [6]: inactive
Potency [12]: inactive
activity change, negative = cytotoxicity [7]: 3.13%
Potency [13]: inactive
Potency [14]: inactive
Potency [8]: inactive
Potency [9]: inactive
Potency [10]: inactive

CCCCCCCCCCCCCCCC[n+]1ccccc1
Potency [1]: 55.8 µM (active)
Potency [2]: 19.2 µM (active)
Potency [11]: 54.4 µM (active)
Potency [3]: 32.8 µM (active)
Potency [4]: 29.8 µM (active)
Potency [5]: 28.7 µM (active)
outcome [6]: inactive
Potency [12]: 0.398 µM (active)
Potency [7]: 25.1 µM (active)
Potency [14]: 3.98 µM (active)
Potency [8]: 25.1 µM (active)
Potency [9]: 31.6 µM (active)
Potency [10]: 31.6 µM (active)

Nc1c2ccccc2nc2ccccc12
Potency [2]: 31.9 µM (active)
Potency [4]: 38.2 µM (active)
Potency [5]: 40.5 µM (active)
outcome [6]: inactive
activity change, negative = cytotoxicity [12]: -89.3% (active)
activity change, negative = cytotoxicity [7]: -137% (active)
Potency [13]: 15.8 µM (active)
Potency [14]: 15.8 µM (active)
Potency [8]: 7.94 µM (active)
Potency [9]: 31.6 µM (active)

Cn1cnc2c(NCc3ccccc3)nc(NCCO)nc21
outcome [15]: inactive
Potency [16]: > 46 µM
Potency [17]: > 46 µM

Nc1c[n+](N2CCOCC2)no1
Potency [16]: > 46 µM
Potency [17]: > 46 µM
outcome [6]: inactive

O=C(Oc1ccccc1)c1ccccc1O
Potency [1]: > 92 µM
Potency [2]: > 92 µM
Potency [11]: > 92 µM
Potency [3]: > 92 µM
Potency [4]: > 92 µM
Potency [5]: > 92 µM
outcome [6]: inactive
Potency [12]: inactive
Potency [13]: inactive
Potency [14]: inactive
Potency [8]: inactive
Potency [9]: inactive
Potency [10]: inactive

NCC(=O)O
Potency [16]: > 46 µM
Potency [17]: > 46 µM
outcome [6]: inactive

CC(C)(c1ccc(O)cc1)c1ccc(O)cc1
Potency [1]: > 92 µM
Potency [2]: > 92 µM
Potency [11]: > 92 µM
Potency [3]: > 92 µM
Potency [4]: > 92 µM
Potency [5]: > 92 µM
outcome [6]: inactive
Potency [12]: inactive
activity change, negative = cytotoxicity [7]: -22.2% and -23.1%
Potency [13]: inactive
Potency [14]: inactive
Potency [8]: inactive
Potency [9]: inactive
Potency [10]: inactive

Nc1ccc(O)cc1
Potency [1]: 62.8 µM (active)
Potency [2]: 38.6 µM (active)
Potency [11]: 47.3 µM (active)
Potency [4]: 53.3 µM (active)
Potency [5]: 43 µM (active)
outcome [6]: inactive
Potency [12]: 31.6 µM (active)
activity change, negative = cytotoxicity [7]: -133% (active)
Potency [13]: 31.6 µM (active)
Potency [14]: 39.8 µM (active)
Potency [8]: 25.1 µM (active)
Potency [9]: 25.1 µM (active)
Potency [10]: 31.6 µM (active)

Cc1cc(C(C)(C)C)c(O)c(C(C)(C)C)c1
Potency [1]: > 92 µM
Potency [2]: > 92 µM
Potency [11]: > 92 µM
Potency [3]: > 92 µM
Potency [4]: > 92 µM
Potency [5]: > 92 µM
Potency [12]: inactive
activity change, negative = cytotoxicity [7]: 2.09%
Potency [13]: inactive
Potency [14]: inactive
Potency [8]: inactive
Potency [9]: inactive
Potency [10]: inactive

CC(=O)OC/C=C(C)/C=C/C=C(C)/C=C/C1=C(C)CCCC1(C)C
Potency [1]: > 92 µM
Potency [2]: 63.9 µM (active)
Potency [11]: > 92 µM
Potency [3]: > 92 µM
Potency [4]: > 92 µM
outcome [6]: inactive
Potency [12]: inactive
activity change, negative = cytotoxicity [7]: -114% (active)
Potency [13]: inactive
viability change, negative = cytotoxic [8]: -99.5% (active)
Potency [10]: inactive

O=C(c1ccccc1)c1ccccc1
Potency [1]: > 92 µM
Potency [2]: > 92 µM
Potency [11]: > 92 µM
Potency [3]: > 92 µM
Potency [4]: > 92 µM
Potency [5]: > 92 µM
outcome [6]: inactive
Potency [12]: inactive
activity change, negative = cytotoxicity [7]: -23.6%
Potency [13]: inactive
Potency [14]: inactive
Potency [8]: inactive
Potency [9]: inactive
Potency [10]: inactive

CCCC(=O)c1cc(O)c(O)cc1O
Potency [1]: > 92 µM
Potency [11]: > 92 µM
Potency [3]: > 92 µM
Potency [4]: > 92 µM
outcome [6]: inactive
Potency [13]: inactive
Potency [14]: inactive
viability change, negative = cytotoxic [8]: -93.1% (active)
Potency [9]: inactive

COc1cc(C=O)ccc1O
Potency [1]: > 92 µM
Potency [2]: > 92 µM
Potency [11]: > 92 µM
Potency [3]: > 92 µM
Potency [4]: > 92 µM
Potency [5]: > 92 µM
outcome [6]: inactive
Potency [12]: inactive
activity change, negative = cytotoxicity [7]: -22.1%
Potency [13]: inactive
Potency [14]: inactive
Potency [8]: inactive
Potency [9]: inactive
Potency [10]: inactive

Clc1ccc2c(c1)N=C(N1CCNCC1)c1ccccc1N2
Potency [16]: > 46 µM
Potency [17]: > 46 µM
outcome [6]: inactive

Cc1ccc(O)cc1
Potency [1]: > 92 µM
Potency [2]: > 92 µM
Potency [11]: > 92 µM
Potency [3]: > 92 µM
Potency [4]: > 92 µM
Potency [5]: > 92 µM
Potency [12]: inactive
activity change, negative = cytotoxicity [7]: -11.4%
Potency [13]: inactive
Potency [14]: inactive
Potency [8]: inactive
Potency [9]: inactive
Potency [10]: inactive

C[C@@H](C1=C(CCN(C)C)Cc2ccccc21)c1ccccn1
outcome [6]: inactive

c1ccc2occc2c1
Potency [1]: > 92 µM
Potency [2]: > 92 µM
Potency [11]: > 92 µM
Potency [3]: > 92 µM
Potency [4]: > 92 µM
Potency [5]: > 92 µM
outcome [6]: inactive
Potency [12]: inactive
activity change, negative = cytotoxicity [7]: -5.88%
Potency [13]: inactive
Potency [14]: inactive
Potency [8]: inactive
Potency [9]: inactive
Potency [10]: inactive
